tim10-1 inh – inhibits growth of tim10-1 mutant yeast; S. cerevisiae tim10-1 ts strain growth, BacTiter-Glo, 24 h; 330,000 compounds, 2.2% hits; inhibition, % at 20 µM; AID 463190;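 active = inhibition of at least 40%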;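 also: mutant grown at 25 °C; 0% = DMSO wells with yeast and 100% = wells holding no yeast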
SKKanGAS inh – SKKanGAS growth inhibition | S. pyogenes SKKanGAS, kanamycin growth, BacTiter-Glo, 6 h | inhibition, % at 7.5 µM | 300,000 compounds, 1.3% hits;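 active = mean replicate score, as percent of positive control median, at least 50; inconclusive = mean below 50 but one replicate at or above 50; inactive = mean and every replicate below 50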;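 also: strain carries kanamycin resistance gene driven by streptokinase promoter and grows in 40 µg/ml kanamycin; loss of luminescence reflects streptokinase promoter inhibition or plain growth inhibition; 0% = median of DMSO wells and 100% = positive control at its reference dose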
PfHsp90 yeast 2 – reduces growth (ATP signal) of yeast expressing P. falciparum Hsp90. inhibition, % at 9.4 µM. S. cerevisiae expressing PfHsp90, BacTiter-Glo ATP, 48 h; yeast lacking PDR1 and PDR3 efflux regulators. 310,000 compounds, 0.32% hits;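 active = every replicate shows inhibition above about 80%, whatever the replicate mean, limit read from the data; inconclusive = mean inhibition reaches the set limit but some replicate falls short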;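 also: 0% = DMSO neutral controls and 100% = 20 µM radicicol positive controls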
TIM10 inh – TIM10 yeast growth inhibition; inhibition, % at 10 µM; S. cerevisiae TIM10 strain growth, BacTiter-Glo luminescence, 24 h; AID 463195; 330,000 compounds, 1.4% hits;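 active = inhibition of 40% or more at the single tested concentration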;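 also: wild-type TIM10 isogenic control strain grown at permissive 25 °C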
tim23-1 inh – growth inhibitors of tim23-1 mutant yeast | S. cerevisiae tim23-1 growth, BacTiter-Glo luminescence, 24 h | inhibition, % at 20 µM | 330,000 compounds, 1.3% hits;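 active = growth inhibition of the mutant yeast at or above 50%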;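 also: temperature-sensitive mutant grown at 25 °C; plate controls were DMSO-treated mutant yeast for no effect and medium wells lacking yeast for full effect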
V-ATPase pHluor – regulators of yeast V-ATPase proton transport. 350,000 compounds, 0.37% hits. AID 504577. S. cerevisiae, pHLuorin cytosolic pH fluorescence. response, % at 10 µM; in the data active = response mostly above about 7.3%, no sharp cut-off; inactive = mostly below about 5.4%; also: actives read high
tim23-1 conf – confirmation of tim23-1 mutant yeast growth inhibitors; shares compounds with tim23-1 inh; S. cerevisiae tim23-1 growth, BacTiter-Glo luminescence, 24 h; inhibition, % at 20 µM; 4,400 compounds, 83% hits; AID 463218;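 active = inhibition above about 39% in either of two replicate wells at 20 µM, limit read from the data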;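 also: temperature-sensitive tim23-1 mutant grown at 25 °C; 0% = DMSO wells with yeast and 100% = medium wells without yeast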
The depositor's hits bear a star; ? = inconclusive; nt = no result given. Compounds with a hit are over-represented: about 4.6% of the library has one in this group of screens.

SMILES	tim10-1 inh	SKKanGAS inh	PfHsp90 yeast 2	TIM10 inh	tim23-1 inh	V-ATPase pHluor	tim23-1 conf
COc1ccc(OC)c(S(=O)(=O)N2CCN3CCCC3C2)c1 (stereo not drawn)	-1.6	-7.0	11.0	-1.9	5.1	-1.9	nt
Cc1cc(C)cc(NC(=S)NC(=O)C2CC2)c1	35.8	-1.6	4.4	30.1	54.1*	-3.0	34.2
N=c1n(CCCOc2ccccc2Cl)c2ccccc2n1CC(N)=O	-13.1	0.6	16.0	-23.8	16.6	-3.3	nt
Cc1cccc(NC(=S)NC(=O)/C=C/c2ccco2)n1	22.7	-7.8	nt	21.2	57.0*	3.6	40.2*
CCCCC(=O)NC(c1ccc(N(C)C)cc1)c1ccc2cccnc2c1O (stereo not drawn)	-6.8	4.7	69.7	-53.6	53.7*	-1.6	52.5*
CCC1CCCCN1C(=O)CCn1c(=O)oc2ccccc21 (stereo not drawn)	19.5	-0.4	0.4	-2.6	21.3	-1.9	nt
O=C(Nc1nnc(-c2cccs2)o1)c1ccco1	-2.5	-0.7	2.0	-8.8	8.5	2.2	nt
NNC(=O)c1[nH]c2ccc(Br)cc2c1-c1ccccc1	20.1	9.2	3.2	22.5	53.5*	-7.9	49.8*
COc1ccc([C@H]2C[C@@H](O)[C@H](n3cc(COC(=O)c4ccccc4)nn3)CN2C(=O)c2cccs2)cc1	nt	nt	nt	nt	nt	0.7	nt
COCCOC(=O)/C(=C\c1cc(C(C)(C)C)c(O)c(C(C)(C)C)c1)C(C)=O	35.7	18.2	-26.4	33.0	59.5*	4.5	58.4*
CC(NC(=O)C(c1ccccc1)c1ccccc1)C(=O)N1CCCCC1 (stereo not drawn)	11.0	0.6	19.0	7.3	16.0	1.5	nt
COc1ccc(C(=O)Nc2nc3ccccc3s2)c(OC)c1	33.2	53.2*	58.0	20.3	62.6*	-0.2	74.8*
O=C(/C=C/c1ccc(Cl)cc1)c1ccc([N+](=O)[O-])o1	-1.7	-6.1	nt	34.2	59.7*	12.1*	10.1
CCC(CC)C(=O)OCC(=O)Nc1cc(OC)c([N+](=O)[O-])cc1C	18.0	-9.8	11.2	-15.8	19.4	-2.7	nt
CCCC(=O)NC(c1ccc(Cl)cc1)c1ccc2cccnc2c1O (stereo not drawn)	-4.1	57.5*	115.3*	-22.7	60.0*	-0.2	59.5*
O=[N+]([O-])c1nn(-c2ccc3c(c2)OCCO3)n(O)c1=Nc1ccccc1	36.3	2.3	-91.1	4.8	53.1*	-0.1	23.4
O=C(Nc1ccc(N2CCN(C(=O)c3ccco3)CC2)c(Cl)c1)c1cccs1	28.2	1.7	16.4	19.5	57.8*	-2.6	52.9*
O=C(C#Cc1ccccc1)Nc1cccc(F)c1	7.0	3.9	-37.2	39.3	54.1*	0.2	52.5*
O=C(Nc1ccc2c(c1)OCCO2)c1cccc(Cl)c1	-6.5	0.5	20.6	33.2	51.5*	-2.8	57.0*
COc1ccc(S(=O)(=O)N2CCN(C(=O)c3ccc4ccccc4n3)CC2)cc1	37.6	nt	-2.7	35.6	57.8*	1.7	61.0*
Cc1cc(C)c(C)c(S(=O)(=O)N(C)CCc2ccccn2)c1C	0.8	nt	0.1	2.2	22.2	-4.0	nt
COc1ccc(C(=O)COC(=O)CNS(=O)(=O)c2ccc(C)cc2)cc1	15.8	8.6	-6.3	10.6	10.3	-4.8	nt
O=C(CSc1nnnn1Cc1ccccc1)c1ccc(F)cc1	18.7	-2.3	-12.7	29.0	53.7*	4.2	52.4*
O=C(NCCSCc1c(F)cccc1Cl)Nc1ccccc1	13.2	-1.4	9.0	29.4	36.8	-1.3	nt
O=C(c1ccco1)N1CCN(C(=O)c2ccc(-c3ccc(Cl)cc3)o2)CC1	2.3	nt	-3.1	17.6	51.4*	-5.5	40.4*
SMILES	tim10-1 inh	SKKanGAS inh	PfHsp90 yeast 2	TIM10 inh	tim23-1 inh	V-ATPase pHluor	tim23-1 conf
CC(/C=C1\SC(=S)N(NC(=O)c2ccccc2C)C1=O)=C\c1ccccc1	2.8	5.6	2.6	-1.5	7.2	7.7	nt
COc1ccc(NC(=O)Nc2nc3c(s2)CCCC3)cc1	20.1	-3.7	23.3	24.4	62.6*	-1.2	50.0*
O=C(Nc1ccccc1SC(=O)c1ccccc1)c1ccccc1	nt	nt	nt	nt	nt	-1.9	nt
CSCCC(NS(=O)(=O)c1ccccc1F)C(=O)NCCCn1nc(C)cc1C (stereo not drawn)	-5.7	-3.4	-24.6	-2.2	-8.8	-0.7	nt
CCN(C(=O)CSc1nnc(-c2ccc(OC)cc2)n1C(C)C)C1CCS(=O)(=O)C1 (stereo not drawn)	-17.3	nt	-11.5	1.5	-11.0	-0.6	nt
CCOc1ccc(-c2cccc(NC(=O)c3cccs3)c2)nn1	4.8	18.8	7.4	-2.4	62.5*	-9.8	47.4*
CCOC(=O)C1=C(C)N=c2s/c(=C/c3ccccc3)c(=O)n2C1c1ccc(OC)c(OC)c1 (stereo not drawn)	-2.8	6.2	-18.1	-12.2	12.7	1.5	nt
Nc1c(C(=O)Nc2ccc3c(c2)OCCO3)nnn1Cc1ccccc1Cl	8.2	17.3	83.4*	-17.7	65.5*	-1.9	42.3*
CC(=O)Oc1cccc(N2C(=O)c3cccc4c([N+](=O)[O-])ccc(c34)C2=O)c1	33.2	8.8	-17.1	38.5	50.6*	-19.9	51.2*
CCc1ccc(C(=O)C(C)OC(=O)c2nc3nc(C)cc(C)n3n2)cc1 (stereo not drawn)	-16.5	6.3	17.9	-1.8	-13.1	-3.5	nt
CN(NC(=O)c1ccc(Cl)cc1)c1ncc(C(F)(F)F)cc1Cl	8.0	-3.5	-13.3	9.2	17.9	-0.7	nt
NC(=O)C1CCCN(C(=O)CN2C(=O)NC(c3ccccc3)(c3ccccc3)C2=O)C1 (stereo not drawn)	5.9	nt	-7.9	-1.4	18.1	6.8	nt
O=C1[C@H](Oc2ccccc2)[C@@H](c2ccccc2)N1c1ccncc1	29.4	nt	7.9	18.5	61.6*	-0.8	31.9
COc1ccccc1CN(C)C(=O)c1ccc(S(=O)(=O)Nc2c(C)n(C)n(-c3ccccc3)c2=O)cc1	-0.4	nt	10.7	-7.9	4.8	10.3	nt
Cn1c(C=O)c(-c2ccc3cc[nH]c3c2)c2ccccc21	35.1	nt	4.4	37.7	64.4*	-3.7	55.2*
O=c1cc(CSc2ccc(S(=O)(=O)N3CCCCC3)cn2)nc2sccn12	27.4	4.7	-24.1	14.6	66.2*	-1.4	37.8
Cc1ccc(-c2nc(NCc3ccco3)c3ccccc3n2)cc1	34.1	5.2	nt	33.0	47.8	-3.3	nt
O=C(Nc1ccccc1C(=O)Nc1ccc(Br)cn1)c1ccccc1Cl	37.3	nt	-28.6	18.1	51.7*	1.3	53.6*
Cc1cccc(N2CCN(C(=O)c3ccncc3)CC2)c1C	35.1	-3.3	-0.6	19.3	27.7	0.7	nt
CSc1nc2nc3c(cc2c(=O)n1-c1ccccc1C)CCCC3	16.8	-6.6	23.3	10.5	55.1*	0.0	43.6*
COc1ccc(C2CC(c3ccc(Br)cc3)=NN2C(=O)CCC(=O)O)cc1OC (stereo not drawn)	0.8	-5.4	10.5	-0.5	95.6*	0.6	15.3

Screens deposited in PubChem BioAssay by several laboratories.
